We go through 31 molecules from paper PMC8159961, “Exploring protein hotspots by optimized fragment pharmacophores” (Nature Communications, 2021).

Values without a mark were called inactive. The rule behind the calls is not given here.

Common to all, as to experiment: primary screen, binary call; higher = more effect of the substance
In one experiment the target is Factor Xa (bovine, UniProt P00743). Further details: screenings were carried out in duplicate in one independent experiment. The following applies: 200 µM. On the procedure: Protease inhibitory assays were performed in transparent microtiter plates in a final volume of 200 µL with the use of chromogenic substrates. The reaction rates in the absence and in the presence of the inhibitor were measured; screenings were carried out in duplicate in one independent experiment and Ki values were determined in triplicate in two independent experiments.
Factor Xa, sequence (P00743 41-180 limits assumed): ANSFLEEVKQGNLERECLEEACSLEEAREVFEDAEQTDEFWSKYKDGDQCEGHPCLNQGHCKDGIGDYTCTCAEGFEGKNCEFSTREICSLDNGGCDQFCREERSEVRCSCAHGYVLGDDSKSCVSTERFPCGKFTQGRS
Factor Xa, sequence (P00743 234-492 limits assumed): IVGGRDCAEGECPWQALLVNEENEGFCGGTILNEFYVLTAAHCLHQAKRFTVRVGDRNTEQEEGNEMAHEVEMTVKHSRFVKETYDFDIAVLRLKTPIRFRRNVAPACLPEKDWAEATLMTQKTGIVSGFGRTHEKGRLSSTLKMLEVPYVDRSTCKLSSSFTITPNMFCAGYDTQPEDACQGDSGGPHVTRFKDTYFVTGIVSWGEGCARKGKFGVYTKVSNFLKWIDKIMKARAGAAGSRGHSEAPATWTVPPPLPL

The target of a further experiment is 5-HT6 receptor (human, UniProt P50406). Further details: hit call from the mean of at least two separate experiments. The following applies: 10 µM.
5-HT6 receptor, sequence (P50406 whole entry, looked up): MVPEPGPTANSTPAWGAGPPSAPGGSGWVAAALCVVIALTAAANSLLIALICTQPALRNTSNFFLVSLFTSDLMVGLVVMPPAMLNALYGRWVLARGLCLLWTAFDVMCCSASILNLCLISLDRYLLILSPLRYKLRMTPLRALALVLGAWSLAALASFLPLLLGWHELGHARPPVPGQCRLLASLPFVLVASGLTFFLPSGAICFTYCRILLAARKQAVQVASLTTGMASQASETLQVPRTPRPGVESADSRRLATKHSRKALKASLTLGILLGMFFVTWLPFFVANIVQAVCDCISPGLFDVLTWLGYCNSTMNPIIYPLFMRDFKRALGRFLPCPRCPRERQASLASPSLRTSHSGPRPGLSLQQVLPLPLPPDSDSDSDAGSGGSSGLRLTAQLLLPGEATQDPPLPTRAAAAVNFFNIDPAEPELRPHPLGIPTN
In the next experiment the target is 5-HT7b receptor (human, UniProt P34969). Further details: hit call from the mean of at least two separate experiments. The following applies: 10 µM.
5-HT7b receptor, sequence (P34969 whole entry, looked up): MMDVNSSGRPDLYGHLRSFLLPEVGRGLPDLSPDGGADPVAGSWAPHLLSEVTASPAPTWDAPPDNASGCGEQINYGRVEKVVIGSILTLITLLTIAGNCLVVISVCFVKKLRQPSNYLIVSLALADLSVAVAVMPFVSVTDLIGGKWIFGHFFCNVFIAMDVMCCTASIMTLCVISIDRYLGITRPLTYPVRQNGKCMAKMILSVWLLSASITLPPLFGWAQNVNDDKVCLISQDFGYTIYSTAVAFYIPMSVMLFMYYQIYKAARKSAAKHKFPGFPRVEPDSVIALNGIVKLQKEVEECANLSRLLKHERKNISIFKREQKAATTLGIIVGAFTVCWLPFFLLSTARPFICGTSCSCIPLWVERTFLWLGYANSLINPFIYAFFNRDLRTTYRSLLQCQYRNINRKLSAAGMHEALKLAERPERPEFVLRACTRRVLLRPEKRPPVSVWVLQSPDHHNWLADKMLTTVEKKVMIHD

As to `c1ccc(Nc2nncs2)cc1`, the “Factor Xa” value with Factor Xa was 1 (active). Moreover, in the experiment with 5-HT6 receptor, the 5-HT6 is 0. Besides, the 5-HT7 with 5-HT7b receptor is 0.

As to `c1ccc2sc(N3CCNCC3)nc2c1`, the “Factor Xa” value with Factor Xa is 0. The 5-HT6 with 5-HT6 receptor was 0. Also, the 5-HT7 in the experiment with 5-HT7b receptor was 0.

In the case of `FC1(F)CNCC(F)(F)O1`, the “Factor Xa” value with Factor Xa was 0. The 5-HT6 with 5-HT6 receptor was 0. The 5-HT7 in the experiment with 5-HT7b receptor is 0.

On to `O=C(CN1CCCC1)c1ccccc1Cl`, for which the “Factor Xa” value with Factor Xa is 0. Moreover, in the experiment with 5-HT6 receptor, the 5-HT6 is 0. For the same molecule, the 5-HT7 in the experiment with 5-HT7b receptor is 0.

On to `N#Cc1ccc2ncsc2c1`, for which the “Factor Xa” value in the experiment with Factor Xa was 0. In addition, the 5-HT6 in the experiment with 5-HT6 receptor was 0. Also, the 5-HT7 with 5-HT7b receptor is 0.

As for `COc1ccccc1C1CCNCC1`, the “Factor Xa” value with Factor Xa is 0. Further, the 5-HT6 in the experiment with 5-HT6 receptor was 1 (active). In the experiment with 5-HT7b receptor, the 5-HT7 is 1 (active).

Regarding `Cn1c(N)nc2ccccc21`, in the experiment with Factor Xa, the “Factor Xa” value is 1 (active). Besides, the 5-HT6 with 5-HT6 receptor was 0. For the same molecule, the 5-HT7 with 5-HT7b receptor was 0.

Regarding `CCn1cnc2ccccc21`, the “Factor Xa” value with Factor Xa is 0. In the experiment with 5-HT6 receptor, the 5-HT6 was 0. Also, the 5-HT7 with 5-HT7b receptor is 0.

On to `O=C1CNCCN1c1ccccc1`, for which, in the experiment with Factor Xa, the “Factor Xa” value was 0. In addition, the 5-HT6 with 5-HT6 receptor is 0. Further, in the experiment with 5-HT7b receptor, the 5-HT7 was 0.

Take `Cc1nccn1Cc1cccc(C#N)c1`: the “Factor Xa” value with Factor Xa was 0. The 5-HT6 in the experiment with 5-HT6 receptor is 0. In addition, the 5-HT7 in the experiment with 5-HT7b receptor was 0.

Regarding `O=C1NC(=O)/C(=C\c2cccs2)N1`, in the experiment with Factor Xa, the “Factor Xa” value was 1 (active). Moreover, in the experiment with 5-HT6 receptor, the 5-HT6 was 0. In addition, the 5-HT7 with 5-HT7b receptor is 0.

Consider `Oc1nnc(-c2ccccc2)o1`, for which the “Factor Xa” value with Factor Xa is 0. For the same molecule, the 5-HT6 in the experiment with 5-HT6 receptor was 0. Further, the 5-HT7 in the experiment with 5-HT7b receptor was 0.

`Cc1ccc(CCNc2ccccc2)cn1`: the “Factor Xa” value in the experiment with Factor Xa is 0. Further, the 5-HT6 in the experiment with 5-HT6 receptor is 0. Moreover, the 5-HT7 with 5-HT7b receptor is 0.

In the case of `CC(=O)c1ccc2c(c1)CNCC2`, the “Factor Xa” value with Factor Xa was 0. For the same molecule, the 5-HT6 with 5-HT6 receptor is 0. For the same molecule, the 5-HT7 with 5-HT7b receptor was 0.

On to `CC1C(=O)NC(=O)N1c1ccc(Cl)cc1` (stereo not drawn), for which the “Factor Xa” value in the experiment with Factor Xa is 0. In addition, in the experiment with 5-HT6 receptor, the 5-HT6 is 0. For the same molecule, in the experiment with 5-HT7b receptor, the 5-HT7 is 0.

For the molecule `Fc1ccc(CC2CCCNC2)cc1` (stereo not drawn), the “Factor Xa” value with Factor Xa was 0. The 5-HT6 with 5-HT6 receptor is 0. The 5-HT7 with 5-HT7b receptor is 0.

Take `O=C(O)c1ccc(CN2CCOCC2)cc1`: in the experiment with Factor Xa, the “Factor Xa” value is 0. In the experiment with 5-HT6 receptor, the 5-HT6 was 0. The 5-HT7 with 5-HT7b receptor was 0.

For `Nc1nnc(-c2cccs2)[nH]1`, the “Factor Xa” value with Factor Xa is 0. For the same molecule, in the experiment with 5-HT6 receptor, the 5-HT6 is 1 (active). The 5-HT7 with 5-HT7b receptor was 0.

Consider `COc1cccc(NC2=NCCCCC2)c1`, for which the “Factor Xa” value in the experiment with Factor Xa was 0. The 5-HT6 with 5-HT6 receptor is 0. For the same molecule, the 5-HT7 in the experiment with 5-HT7b receptor is 0.

Take `Cc1cc(-c2ccccc2)n[nH]1`: the “Factor Xa” value with Factor Xa was 0. For the same molecule, the 5-HT6 with 5-HT6 receptor is 0. Besides, the 5-HT7 in the experiment with 5-HT7b receptor was 0.

Take `O=C1CCN(c2ccncc2)CC1`: in the experiment with Factor Xa, the “Factor Xa” value is 0. The 5-HT6 in the experiment with 5-HT6 receptor was 0. In addition, in the experiment with 5-HT7b receptor, the 5-HT7 was 0.

With `O=C1CCCc2occc21`, the “Factor Xa” value with Factor Xa was 0. Moreover, the 5-HT6 with 5-HT6 receptor is 0. Besides, the 5-HT7 in the experiment with 5-HT7b receptor was 0.

Turning to `O=C(O)c1cnc(-c2ccccc2)s1`, the “Factor Xa” value with Factor Xa is 0. In addition, the 5-HT6 in the experiment with 5-HT6 receptor was 0. Besides, the 5-HT7 with 5-HT7b receptor was 0.

`Cc1cc(N)no1`: the “Factor Xa” value with Factor Xa is 0. The 5-HT6 with 5-HT6 receptor was 0. Also, in the experiment with 5-HT7b receptor, the 5-HT7 was 0.

For `Oc1ccccc1N1CCCCC1`, the “Factor Xa” value in the experiment with Factor Xa was 1 (active). Moreover, the 5-HT6 in the experiment with 5-HT6 receptor was 1 (active). For the same molecule, in the experiment with 5-HT7b receptor, the 5-HT7 is 0.

With `c1ccc(-c2ccncc2)cc1`, the “Factor Xa” value with Factor Xa is 0. The 5-HT6 with 5-HT6 receptor was 0. Moreover, in the experiment with 5-HT7b receptor, the 5-HT7 was 0.

Turning to `Oc1ccc(-n2cncn2)cc1`, in the experiment with Factor Xa, the “Factor Xa” value is 0. For the same molecule, the 5-HT6 with 5-HT6 receptor was 0. Besides, in the experiment with 5-HT7b receptor, the 5-HT7 is 0.

Turning to `N#Cc1ccc(C(=O)N2CCOCC2)cc1`, in the experiment with Factor Xa, the “Factor Xa” value is 0. In addition, the 5-HT6 with 5-HT6 receptor was 0. Also, the 5-HT7 in the experiment with 5-HT7b receptor is 0.

Take `O=C(O)C1CCCN(C(=O)N2CCCC2)C1` (stereo not drawn): in the experiment with Factor Xa, the “Factor Xa” value was 0. The 5-HT6 in the experiment with 5-HT6 receptor was 0. For the same molecule, the 5-HT7 with 5-HT7b receptor is 0.

Regarding `CN(C)c1cc(CN)ccn1`, the “Factor Xa” value in the experiment with Factor Xa was 0. Besides, the 5-HT6 with 5-HT6 receptor was 0. The 5-HT7 with 5-HT7b receptor was 0.

In the case of `O=C(O)C1CCN(c2ncccn2)CC1`, in the experiment with Factor Xa, the “Factor Xa” value was 0. Moreover, the 5-HT6 with 5-HT6 receptor is 0. The 5-HT7 with 5-HT7b receptor was 0.
